# In PubChem BioAssay:
# Active and inactive are the calls of the source.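 The calls were made as follows, unless noted: active = fluorescence slope after compound addition differing from the mean of all screened samples at 99.7% confidence, in either direction; inactive = the rest.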
# Tests used:
# [1] = inhibitors of TNFa-induced NFkB p65 translocation, primary screen, imaging, HUVEC, MLSMR starter and 10KST1 sets (AID 438;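 active = inhibition above 20% together with a positive visual image hit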;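 also: compound added about 3h40 before a 20 min TNFalpha stimulation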;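 as to inhibition: signal is the nuclear over cytoplasmic p65 intensity ratio per well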); settings: HUVEC TNFa-induced p65 nuclear translocation; cell count: measured here: nuclei count (cytotoxicity indicator), at 2.08 µM; inhibition: at 2 µM, stronger effect = higher value, 0% TNFa-plus-vehicle, 100% no-TNFa wells
# [2] = reduction of polyQ htt aggregates in cells – imaging, exon1htt(103Q)mCFP cells, high-content imaging, primary screen (AID 483;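 active = visual image review flags a hit and inhibition of aggregation exceeds 20%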;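 also: compound exposure lasted 3 days before fixation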;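 as to nuclei count: percent of the per-plate median nuclei count of sample wells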); settings: exon1htt(103Q)mCFP cell line, aggregate imaging, at 2 µM; inhibition of aggregation: stronger effect = higher value; nuclei count: measured here: cell count, toxicity
# [3] = endothelial E-selectin expression blockers – imaging, HUVEC, immunofluorescence, MLSMR starter and 10KST1 sets, primary screen (AID 487;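 active = visually confirmed hit in the image check and inhibition above 20%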;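 as to inhibition: signal is fraction of cell area covered by stained E-selectin grains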;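 as to nuclei count: 100% = median nuclei count of all wells on the same plate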); settings: HUVEC TNFalpha-induced E-selectin immunofluorescence imaging, at 2 µM; inhibition: stronger effect = higher value; nuclei count: measured here: cell number, toxicity
# [4] = target: Voltage-gated potassium channel subunit beta-2 (Rattus norvegicus) (UniProt P62483); test: inhibitors of rat Kvbeta2 reductase activity – biochemical, NADPH fluorescence, primary screen (AID 622;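 active = fluorescence slope higher than the sample average by over 3 SD, cut at about -0.22 in these data, passing the limit was not always enough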;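 also: slope of raw intensity against log time taken from 70 to 1610 s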); settings: recombinant KvBeta, 4-cyanobenzaldehyde reduction, at 10 µM, stronger effect = higher value
# [5] = target: Voltage-gated potassium channel subunit beta-2 (Rattus norvegicus) (UniProt P62483); test: enhancers of rat Kvbeta2 NADPH turnover – biochemical, NADPH fluorescence, primary screen (AID 623;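 active = NADPH fluorescence slope more negative than the mean of all samples by about 3 SD, 99.7% confidence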;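 also: fluorescence intensity change per second fitted from 20 to 320 s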); settings: Recombinant KvBeta, NADPH fluorescence decrease slope, 10 min; at 10 µM; stronger effect = lower value
# [6] = target: Alpha-2C adrenergic receptor (Homo sapiens) (UniProt P18825); test: compounds altering alpha2C-coupled GIRK flux – cell-based, HEK293 alpha2C/GIRK1/2, thallium flux, primary screen (AID 624); settings: thallium flux BTC fluorescence, at 10 µM, actives lie on both sides;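 also: slope of fluorescence ratio to pre-addition baseline per second over 15 to 24 s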
# [7] = blockers of RIG-like receptor reporter activation – cell-based, Sendai virus stimulus, luciferase, 10K MLSCN set, TLR/RLR signaling modifier project, primary screen (AID 602276;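 active = inhibition at or above 50% at 10 µM; inactive = inhibition below 50%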;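 also: firefly luciferase from ISG56 promoter only with Renilla not read in this screen; 0% = Sendai virus plus DMSO and 100% = medium plus DMSO without virus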); settings: HEK293 RL24 IRF3 luciferase reporter, at 10 µM, stronger effect = higher value
# [8] = TLR3 IRF3 reporter activation blockers – cell-based, poly I:C stimulus, luciferase, 10K MLSCN set, primary screen (AID 602277;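 active = inhibition of the reporter signal at or above 50%; inactive = inhibition below 50%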); settings: HEK293-TLR3 RL24 IRF3 luciferase reporter, at 10 µM, stronger effect = higher value
# Chain of Alpha-2C adrenergic receptor (Homo sapiens) (P18825 whole entry, looked up): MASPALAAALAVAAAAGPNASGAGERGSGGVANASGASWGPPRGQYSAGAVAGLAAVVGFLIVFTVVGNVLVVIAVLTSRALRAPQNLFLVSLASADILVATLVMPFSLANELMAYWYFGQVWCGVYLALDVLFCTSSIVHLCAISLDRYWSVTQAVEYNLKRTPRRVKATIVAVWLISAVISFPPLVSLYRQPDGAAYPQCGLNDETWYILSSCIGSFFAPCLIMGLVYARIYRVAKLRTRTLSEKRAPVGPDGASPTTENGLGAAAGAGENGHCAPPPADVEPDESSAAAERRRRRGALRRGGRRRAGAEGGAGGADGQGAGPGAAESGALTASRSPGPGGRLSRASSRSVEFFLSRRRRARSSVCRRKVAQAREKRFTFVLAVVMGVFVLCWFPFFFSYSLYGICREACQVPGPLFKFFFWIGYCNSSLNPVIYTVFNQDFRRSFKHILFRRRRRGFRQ
# Chain of Voltage-gated potassium channel subunit beta-2 (Rattus norvegicus) (P62483 whole entry, looked up): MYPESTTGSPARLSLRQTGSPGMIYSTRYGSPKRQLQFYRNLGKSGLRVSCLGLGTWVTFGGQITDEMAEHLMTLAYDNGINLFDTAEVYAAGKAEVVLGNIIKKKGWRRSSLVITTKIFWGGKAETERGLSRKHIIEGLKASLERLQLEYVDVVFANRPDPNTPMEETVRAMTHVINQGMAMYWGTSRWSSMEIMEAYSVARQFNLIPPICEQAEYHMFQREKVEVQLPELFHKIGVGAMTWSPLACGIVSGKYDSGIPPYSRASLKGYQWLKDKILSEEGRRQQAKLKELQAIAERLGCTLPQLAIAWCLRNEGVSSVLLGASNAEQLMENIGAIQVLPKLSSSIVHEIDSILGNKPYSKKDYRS
structure (smiles),measurement,setting,value
COc1ccc(N(CC(=O)Nc2ccc3c(c2)OCO3)S(=O)(=O)c2c(C)nn(C)c2C)cc1,cell count,[1],538
same,inhibition,[1],11.9% (inactive)
same,inhibition of aggregation,[2],17.9% (inactive)
same,nuclei count,[2],51%
same,inhibition,[3],-46% (inactive)
same,nuclei count,[3],105%
same,fluorescence slope,[4],-0.57 (inactive)
same,NADPH fluorescence slope,[5],-4.5e-06 (inactive)
same,slope,[6],0.00577 (inactive)
same,inhibition,[7],10.2% (inactive)
same,inhibition,[8],17.3% (inactive)
O=C(Nc1ccc(Cl)cn1)c1cccnc1,cell count,[1],340
same,inhibition,[1],-8% (inactive)
same,inhibition of aggregation,[2],2.7% (inactive)
same,nuclei count,[2],107%
same,inhibition,[3],-1.5% (inactive)
same,nuclei count,[3],102%
same,fluorescence slope,[4],-0.473 (inactive)
same,NADPH fluorescence slope,[5],1.1e-05 (inactive)
same,slope,[6],0.00527 (inactive)
same,inhibition,[7],-14% (inactive)
same,inhibition,[8],-34.8% (inactive)
O=C(CN1c2cccc3cccc(c23)S1(=O)=O)N1CCOCC1,cell count,[1],253
same,inhibition,[1],-5.5% (inactive)
same,inhibition of aggregation,[2],16% (inactive)
same,nuclei count,[2],83%
same,inhibition,[3],-59.8% (inactive)
same,nuclei count,[3],101%
same,fluorescence slope,[4],-0.189 (inactive)
same,NADPH fluorescence slope,[5],-1.8e-05 (inactive)
same,slope,[6],0.00514 (inactive)
same,inhibition,[7],17% (inactive)
same,inhibition,[8],13.6% (inactive)
COC(=O)C1=C(CSCc2ccco2)NC(=O)NC1c1cc(C)ccc1C (stereo not drawn),cell count,[1],369
same,inhibition,[1],-10.5% (inactive)
same,inhibition of aggregation,[2],-15.1% (inactive)
same,nuclei count,[2],115%
same,inhibition,[3],-20.5% (inactive)
same,nuclei count,[3],109%
same,fluorescence slope,[4],-0.423 (inactive)
same,NADPH fluorescence slope,[5],3.5e-05 (inactive)
same,slope,[6],0.00488 (inactive)
same,inhibition,[7],-3.03% (inactive)
same,inhibition,[8],-1.57% (inactive)
CCOC(=O)Nc1ccc(NS(=O)(=O)c2ccc(C)cc2)cc1,cell count,[1],342
same,inhibition,[1],-0.8% (inactive)
same,inhibition of aggregation,[2],-13.3% (inactive)
same,nuclei count,[2],114%
same,inhibition,[3],-108% (inactive)
same,nuclei count,[3],134%
same,fluorescence slope,[4],-0.507 (inactive)
same,NADPH fluorescence slope,[5],8.9e-06 (inactive)
same,slope,[6],0.00595 (inactive)
same,inhibition,[7],1.72% (inactive)
same,inhibition,[8],9.39% (inactive)
CCCn1cnc2c(cnn2-c2ccc(F)cc2)c1=O,cell count,[1],451
same,inhibition,[1],5.5% (inactive)
same,inhibition of aggregation,[2],11.2% (inactive)
same,nuclei count,[2],85.6%
same,inhibition,[3],-41.5% (inactive)
same,nuclei count,[3],124%
same,fluorescence slope,[4],-0.536 (inactive)
same,NADPH fluorescence slope,[5],1.4e-05 (inactive)
same,slope,[6],0.00574 (inactive)
same,inhibition,[7],-35.2% (inactive)
same,inhibition,[8],-147% (inactive)
CCCC(=O)Nc1cc(C)c2c(=O)oc3ccccc3c2n1,cell count,[1],627
same,inhibition,[1],-24.4% (inactive)
same,inhibition of aggregation,[2],-6.5% (inactive)
same,nuclei count,[2],97.4%
same,inhibition,[3],-37.2% (inactive)
same,nuclei count,[3],121%
same,fluorescence slope,[4],-0.447 (inactive)
same,NADPH fluorescence slope,[5],-7.8e-05 (inactive)
same,slope,[6],0.0057 (inactive)
same,inhibition,[7],-9.8% (inactive)
same,inhibition,[8],-24.7% (inactive)
CCOC(=O)N1CCN(C(=O)COc2ccc(Br)cc2Cl)CC1,cell count,[1],317
same,inhibition,[1],2% (inactive)
same,inhibition of aggregation,[2],-6.6% (inactive)
same,nuclei count,[2],98.4%
same,inhibition,[3],-27.2% (inactive)
same,nuclei count,[3],118%
same,fluorescence slope,[4],-0.445 (inactive)
same,NADPH fluorescence slope,[5],-5.1e-05 (inactive)
same,slope,[6],0.00378 (inactive)
same,inhibition,[7],6.45% (inactive)
same,inhibition,[8],30.7% (inactive)
CCOC(=O)N1CCN(c2c(N3CCN(c4ccccn4)CC3)c(=O)c2=O)CC1,cell count,[1],555
same,inhibition,[1],3.4% (inactive)
same,inhibition of aggregation,[2],25.3% (inactive)
same,nuclei count,[2],76.1%
same,inhibition,[3],-24.6% (inactive)
same,nuclei count,[3],119%
same,fluorescence slope,[4],-0.506 (inactive)
same,NADPH fluorescence slope,[5],-5.8e-06 (inactive)
same,slope,[6],0.00633 (inactive)
same,inhibition,[7],9.82% (inactive)
same,inhibition,[8],16.3% (inactive)
COc1ccc(CCNC(=O)c2ccncc2)cc1OC,cell count,[1],162
same,inhibition,[1],-18.8% (inactive)
same,inhibition of aggregation,[2],10.4% (inactive)
same,nuclei count,[2],95.7%
same,inhibition,[3],11.2% (inactive)
same,nuclei count,[3],90%
same,fluorescence slope,[4],-0.499 (inactive)
same,NADPH fluorescence slope,[5],-4.1e-05 (inactive)
same,slope,[6],0.00561 (inactive)
same,inhibition,[7],17.7% (inactive)
same,inhibition,[8],19.9% (inactive)
CCC(C)NC(=O)c1ccccc1NC(=O)C(C)N(c1ccccc1)S(C)(=O)=O (stereo not drawn),cell count,[1],643
same,inhibition,[1],3.1% (inactive)
same,inhibition of aggregation,[2],5% (inactive)
same,nuclei count,[2],108%
same,inhibition,[3],-7% (inactive)
same,nuclei count,[3],99.9%
same,fluorescence slope,[4],-0.479 (inactive)
same,NADPH fluorescence slope,[5],8.2e-06 (inactive)
same,slope,[6],0.00595 (inactive)
same,inhibition,[7],5.01% (inactive)
same,inhibition,[8],28.8% (inactive)
COc1ccc(CCNC(=O)CSc2nncn2N)cc1OC,cell count,[1],641
same,inhibition,[1],-3.2% (inactive)
same,inhibition of aggregation,[2],24.1% (inactive)
same,nuclei count,[2],81.6%
same,inhibition,[3],-29.4% (inactive)
same,nuclei count,[3],122%
same,fluorescence slope,[4],-0.345 (inactive)
same,NADPH fluorescence slope,[5],-1.6e-05 (inactive)
same,slope,[6],0.00364 (inactive)
same,inhibition,[7],12.1% (inactive)
same,inhibition,[8],21.1% (inactive)
CCCCOc1ccc(-c2ncc(Cl)cn2)cc1,cell count,[1],469
same,inhibition,[1],3% (inactive)
same,inhibition of aggregation,[2],13.9% (inactive)
same,nuclei count,[2],98.8%
same,inhibition,[3],-10% (inactive)
same,nuclei count,[3],115%
same,fluorescence slope,[4],-0.434 (inactive)
same,NADPH fluorescence slope,[5],-6.7e-06 (inactive)
same,slope,[6],0.00373 (inactive)
same,inhibition,[7],-30% (inactive)
same,inhibition,[8],-146% (inactive)
